# Bioassay records as filed in PubChem BioAssay.
# A selection: hits, their analogues and other compounds. The true share with any hit is near 1.9%.
# HMGR II inh = inhibitors of class II HMG-CoA reductase from Enterococcus faecalis; hit rate 0.41% among 190,000; AID 1066; inhibition, % at 10 µM; purified E. faecalis HMGR, NADPH absorbance 340 nm kinetic;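 active = inhibition above a set limit, the median over all tested compounds plus 3 SD, cut at about 9.5% in these data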;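 note: enzyme runs in reverse so mevalonate oxidation gives rising NADPH absorbance; 0% = complete reaction with DMSO and 100% = background rate lacking mevalonate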
# Autophagy mod = modulators of autophagy | calls only at 10 µM (by protocol) | MEF GFP-LC3 puncta imaging; test concentration mostly 10 µM | hit rate 0.98% among 190,000;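 active = percentage of spot-positive cells more than 3 SD above its plate mean, without a fluorescence outlier flag or 80% toxicity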;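 note: spot-positive cell cutoff set from DMSO-treated cells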
# INS promoter inh = TRM-6 insulin promoter activity inhibition; TRM-6 cells (human fetal islet line), insulin promoter-eGFP reporter, imaging; reporter expression induced with tamoxifen; inhibition, % at 2 µM; hit rate 0.9% among 130,000; AID 1273;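 active = inhibition above the mean plus 3 SD, with well images judged a real hit on visual review, cut at about 60% in these data, passing the limit was not always enough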
# Ins promoter up = MIN6 insulin promoter up-regulation | MIN6 insulin promoter-GFP reporter, high-content imaging; stronger effect = higher value | z-score at 5 µM | hit rate 0.3% among 190,000;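 active = z-score above 3 at 5 µM with at least 500 cells counted in the well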
# Numbers without * were called inactive; i = inactive; / = no result shown; + = active, no number.
SMILES,HMGR II inh,Autophagy mod,INS promoter inh,Ins promoter up
CC12CCC(C(=O)N(CSC(=S)N/N=C\c3ccccc3Cl)C1=O)C2(C)C (configuration not stated),-2,i,-10,/
Cc1ccc(-c2cc(-c3ccco3)c3c(N)c(C(=O)NN)oc3n2)cc1,/,/,/,3*
NC(=O)c1sc2nc(-c3cccnc3)ccc2c1N,/,/,/,0.04
O=Cc1c(N2CCN(c3ccccc3)CC2)nc2ccccn2c1=O,2,+,/,-0.13
Cc1ccc(CNCC(O)(c2ccccc2)c2ccc(Cl)cc2)cc1 (configuration not stated),0,+,0,-1.3
CC1CCN(C(=O)CN2C(=O)C(=O)c3ccccc32)CC1,-1,+,/,-0.63
CCCC(=O)Nc1cc(C(F)(F)F)ccc1N1CCOCC1,-1,i,25,0.36
CC(NCc1cc(Br)ccc1OCC(=O)NCc1ccccc1)c1ccccc1 (configuration not stated),-1,+,-29,-2.5
CC(=O)Nc1ccc(NC(=O)C2CC(=O)N(c3ccccc3Cl)C2)cc1 (configuration not stated),2,i,31,-0.01
CCOc1ccccc1C(=O)Nc1cc(OC)ccc1OC,-1,+,/,-0.29
COc1cccc2sc(Nc3nnc(-c4ccc(F)cc4)o3)nc12,-3,i,/,/
CC(=O)c1c(C)[nH]c(C(=O)NC2CCCCC2)c1C,0,i,/,-0.78
Cc1cccc(NC(=O)CCN2C(=O)c3ccccc3C2=O)n1,-3,+,0,/
N#C/C(=C\c1ccc(N2CCOCC2)o1)C(=O)NC1CCCCC1,/,/,/,1.9
COc1cccc(CNC(=O)CCC2CCCN(Cc3ccc4c(c3)CCO4)C2)c1 (configuration not stated),/,/,/,0.85
CCN(CC)CCCNc1nc2cc(OC)c(OC)cc2c2nc(-c3ccccc3)nn12,-10,+,-38,-3.8
COc1ccc(OC)c(S(=O)(=O)N2CCCCC2C(=O)N2CCN(c3ccccn3)CC2)c1 (configuration not stated),-3,i,0,0.2
COc1cc(/C=N/NC(=O)c2cc(-c3ccccc3)sc2N)cc(OC)c1OC,/,/,/,-2.5
O=C(Cc1cccs1)NC(c1ccccc1)c1ccccc1,3,i,/,-0.95
O=C(Nc1ncc([N+](=O)[O-])s1)c1cccc([N+](=O)[O-])c1,/,/,/,-0.89
O=C(CN1CCCC1)Nc1ccc(-c2nc3cc(NC(=O)CN4CCCC4)ccc3o2)cc1,-4,+,24,-0.29
CCCC(C(=O)NCc1ccccc1)N(C(=O)Cn1nnc(-c2cccs2)n1)c1ccc2c(c1)OCCO2 (configuration not stated),-4,+,62,-0.65
Cc1cccc(/C=N/Nc2cc(N3CCOCC3)nc(N3CCOCC3)n2)c1,-6,+,-34,-1.5
Cc1ccc(NC(=S)N(CCCN2CCCC2)Cc2cccn2Cc2ccc(Cl)cc2)cc1C,-2,i,-64,0.17
O=C(Nc1cccc(Cl)c1)/C(=C\c1cccnc1)NC(=O)c1ccco1,-4,i,67*,0.02
SMILES,HMGR II inh,Autophagy mod,INS promoter inh,Ins promoter up
CCn1cc([N+](=O)[O-])c(C(=O)Nc2ccn(Cc3ccccc3F)n2)n1,-3,i,-10,-0.58
Cc1ccc(OCC(=O)N/N=C/c2cccn2C)cc1,1,i,71*,/
O=C1c2cccc3c(N4CCCCC4)ccc(c23)C(=O)N1c1ccccn1,-10,i,/,0.23
N=c1c2c(-c3ccccc3)c(-c3ccccc3)n(Cc3ccco3)c2ncn1Cc1ccco1,-4,+,-89,-7.7
Cc1ccc(C)c(SCC(=O)NC(=O)Nc2ccc3c(c2)OCCO3)c1,-9,i,80*,/
CN(CCN1CCOCC1)Cc1nc(-c2ccc(Cl)cc2)no1,/,/,/,-0.22
COc1ccc(/C=C2\CCn3c2nc2cc(C(=O)O)ccc2c3=O)cc1OC,/,/,/,0.26
CC(C)OC(=O)c1sc2nc(-c3ccccc3)ccc2c1N,-2,i,10,1.2
COc1ccc2nc3sc(C(=O)NCc4cccs4)c(N)c3cc2c1,-1,+,0,0.24
O=C(C1CN(S(=O)(=O)c2ccccc2)CCN1S(=O)(=O)c1ccccc1)N1CCCCCC1 (configuration not stated),-3,i,100*,1.1
O=C(c1ccc(F)cc1)N1CCCCC(S(=O)(=O)c2ccccc2)C1=O (configuration not stated),-7,i,-119,0.59
O=C(Nc1nccs1)c1cc2sccc2n1Cc1ccc(Cl)cc1,2,+,/,-0.16
O=C1C=C(Nc2ccc(O)cc2)CC(c2ccco2)C1 (configuration not stated),-2,i,-133,6.8*
N#Cc1cc2ccccc2nc1SCC(=O)Nc1ccccc1N1CCOCC1,-8,+,-18,-0.12
Fc1ccccc1Nc1nc(Cl)nc(Cl)n1,11*,i,23,0.06
COc1ccc(NC(=O)C2CCCN(S(=O)(=O)c3ccc4c(c3)oc(=O)n4C)C2)c(OC)c1 (configuration not stated),-10,i,/,0.03
Cc1cc(C(=O)N=Nc2c(O)n(C(C)C)c3ccccc23)n[nH]1,-1,i,-28,-1.4
